Screens (PubChem)
Compounds with a hit are over-represented: about 3.9% of the library has one in this group of screens.
UBC9 SUMO inh: SUMOylation inhibition; P63279; HTRF SUMOylation assay, SAE1/SAE2 + UBC9, in vitro; inhibition, % at 35 µM; hit rate 0.36% among 290,000; AID 2006; in the data active = inhibition above about 50%, passing the limit was not always enough
Target sequence (P63279 whole entry, looked up): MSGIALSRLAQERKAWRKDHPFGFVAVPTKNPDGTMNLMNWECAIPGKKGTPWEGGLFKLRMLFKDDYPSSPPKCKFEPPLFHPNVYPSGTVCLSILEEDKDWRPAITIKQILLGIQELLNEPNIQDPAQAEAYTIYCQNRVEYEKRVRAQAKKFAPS
ALR H2O2 inh: blocks human ALR sulfhydryl oxidase activity | P55789 | inhibition, % (no concentration beside the values) | hit rate 3.8% among 290,000 | purified ALR, DTT oxidation, H2O2 HRP-luminol luminescence;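 active = mean replicate inhibition above about 79%, with every replicate also reaching it, limit read from the data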
Target sequence (P55789 whole entry, looked up): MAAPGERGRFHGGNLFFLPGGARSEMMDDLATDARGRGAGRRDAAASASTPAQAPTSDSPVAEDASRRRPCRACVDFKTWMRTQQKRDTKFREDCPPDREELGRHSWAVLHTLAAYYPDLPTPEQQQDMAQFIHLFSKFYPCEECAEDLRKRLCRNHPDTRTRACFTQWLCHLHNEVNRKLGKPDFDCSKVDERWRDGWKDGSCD
H9c2 protect: protects H9c2 cardiomyocytes from peroxide injury | H2O2 injury protection, ATPLite, 2 h | protection from H2O2 cell death, % at 20 µM | hit rate 0.63% among 360,000 | AID 588492;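 active = compounds giving at least 50% protection of heart cells from peroxide-induced death in the single-dose screen, raw or plate-pattern-corrected value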
NTR1 agonist: NTR1 (human) agonism; NTR1-U2OS beta-arrestin-GFP spot imaging, agonist mode; activation, % at 20 µM; hit rate 0.17% among 330,000; AID 493036;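 active = activation at or above 40% of the spot to cytoplasm intensity ratio, with at least 20 cells analyzed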
Hits are given with their value; . = inactive; / = no result given; ! = not active in a repeat.

SMILES | UBC9 SUMO inh | ALR H2O2 inh | H9c2 protect | NTR1 agonist
C/C(=N\Nc1ccccn1)c1ccc2c(c1)OCO2 | . | . | . | .
CCC(=O)Nc1nnc(/C=C/c2ccc(OC)cc2)s1 | . | . | . | .
S=c1[nH]nc(CN2CCCCC2)n1-c1ccc(Cl)cc1 | . | . | . | .
CCN1CCN(CCNC(=O)CSCc2nc(-c3ccc(OC)c(OC)c3)oc2C)CC1 | . | 99 | . | .
Fc1ccc(N2CCN(Cc3ccccn3)CC2)cc1 | . | 97.3 | . | .
O=C(c1ccc2ncsc2c1)N1CCN(c2ccc(O)cc2)CC1 | . | 98.9 | . | .
Cc1ccccc1NC(=O)CC(=O)Nc1ccccc1C | . | . | . | .
O=C(CN1CCN(c2ccccc2O)CC1)Nc1cccnc1Cl | . | 98.7 | . | .
O=C(O/N=C1\CCS(=O)(=O)c2sccc21)c1c(F)cccc1F | . | . | . | .
Cc1ccccc1C(=O)Nc1ccc(C(=O)N/N=C/c2ccc(O)cc2)cc1 | . | 94.9 | . | .
COCCn1c(SCc2ccc(OC)c(F)c2)nc2ccccc2c1=O | . | . | . | .
CCS(=O)(=O)NC(C)C(c1cccs1)N1CCN(c2ccc(OC)cc2)CC1 (configuration not stated) | . | 99.1 | . | .
O=C(NCc1ccncc1)C1=NN(c2ccccc2)C(=O)CC1 | . | 94 | . | .
COc1ccc(S(=O)(=O)Nc2cc(Sc3ncn[nH]3)c(O)cc2C)cc1 | / | 98.3 | . | .
O=C(N/N=C/c1ccccn1)c1cc(-c2ccncc2)nc2ccccc12 | . | . | 77 | .
O=C(NCCN1CCN(c2ccccc2)CC1)c1ccccc1F | . | 99 | . | .
Cc1ccc([N+](=O)[O-])cc1S(=O)(=O)Nc1ccc(O)c(Sc2ncn[nH]2)c1 | . | 94.1 | . | .
CCOc1ccc(Nc2ccnc3cc(Cl)ccc23)cc1 | . | . | . | .
COc1ccc(OC(=O)c2ccncc2)cc1 | . | . | . | .
CCOC(=O)c1csc(NC(=O)CSc2nnnn2CC)n1 | . | 98.6 | . | .
CCOc1cc(CNc2ncnc3nc[nH]c23)ccc1OC | . | . | . | .
COc1ccc(N2CCN(CC(=O)Nc3ccc(C)c(C)c3)CC2)cc1 | . | 98 | . | .
Cc1nc2ccc(NC(=O)c3nn(CC(C)C)c(=O)c4ccccc34)cc2s1 | . | . | . | .
COc1cccc(NC(=O)NNC(=O)CCc2ccc(O)c(O)c2)c1 | . | 99.2 | . | .
S=C(NCCCN1CCOCC1)NCCCN1CCOCC1 | . | . | . | .
SMILES | UBC9 SUMO inh | ALR H2O2 inh | H9c2 protect | NTR1 agonist
COC(=O)NCC(c1ccco1)N1CCN(c2ccccc2)CC1 (configuration not stated) | . | 96.4 | . | .
Cc1cc(C)cc(-n2ncc3c2CCCC3NC(=O)CN2CCCCC2=O)c1 (configuration not stated) | . | . | . | .
COc1ccc(NC(=O)CCOc2ccccc2)cc1 | . | . | . | .
CC(=O)Nc1ccc(Oc2ncccn2)c(Cl)c1 | . | . | . | .
COc1ccc(CN(C)S(=O)(=O)c2nnc(NC(=O)c3cccc(C)c3)s2)cc1OC | . | . | . | .
CCOc1cc(/C=N/Nc2nn3cnnc3c3ccccc23)ccc1O | . | 81.7 | . | .
CC1(c2ccccc2)NC(=O)N(CC(=O)Nc2cccc(/C=C/c3ccccn3)c2)C1=O (configuration not stated) | / | . | 68.2 | .
Cc1nc2sc3c(c2c(=O)n1N)CCC3 | . | . | . | .
Cc1ccc2c(c1)CCCN2C(=O)CCc1nc2ccccc2c(=O)[nH]1 | / | . | 76.3 | .
CCCS(=O)(=O)N1CCN(C(=O)CCC2CCCC2)CC1 | . | . | . | .
Cc1cc(C)n(CCc2nc(-c3ccc(F)cc3)cs2)n1 | . | . | . | .
CC(=O)CCC(=O)OCC(=O)Nc1ccc(SC(F)F)cc1 | . | / | . | .
COCCNC(=O)C1(C)CCCN(C(=O)c2ccc(F)c(Cl)c2)C1 (configuration not stated) | / | / | . | /
O=C(c1cc(S(=O)(=O)N2CCCCC2)ccc1F)N1CCCCC1 | . | 83.4 | . | .
Cc1cc(N=Nc2ccccc2)c(NCC(O)C(O)C(O)CO)cc1C (configuration not stated) | . | 97.8 | . | .
